The list is not random: actives were taken first. Their share in the collection is about 2.2%.
EWS-Fli block: EWS/Fli-driven NR0B1 reporter inhibitors, primary screen, A673 cells, NR0B1 luciferase, luminescence, MLPCN library. viability-normalised. inhibition, % at 12.6 µM. 0.67% of 350,000 active. AID 651661, 2012;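 active = mean inhibition of at least 50% after viability correction, with every replicate also passing that limit; inconclusive = mean reaches 50% but only one of two replicates passes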;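 note: firefly luciferase signal divided by Alamar Blue viability fluorescence both relative to DMSO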
LMP1 NFkB inh: EBV LMP1-driven NF-kappaB luciferase reporter inhibitors, primary screen, cell-based, luminescence, single point. LMP1-induced NF-kappaB luciferase reporter cells. inhibition, % at 12.5 µM. 0.69% of 350,000 active; in the data active = inhibition above about 41%; inconclusive = no clear call, values can overlap the other calls;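 note: 0% = neutral control wells and 100% = reference inhibitor control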
PGC1a acetyl inh: inhibitors of PGC1a acetylation signal, primary screen, cell-based, U2OS, AlphaScreen, inhibitor mode; AlphaScreen anti-acetyl-lysine; with virally co-expressed GCN5 acetyltransferase; inhibition, % at 15.6 µM; 0.17% of 350,000 active; AID 651687, 2012;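 active = every replicate shows inhibition of at least 40%; inconclusive = mean inhibition at least 40% but some replicate below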;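 note: 0% = neutral control wells and 100% = positive control wells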
PAX8 reporter: inhibitors of PAX8-driven TPO luciferase reporter, primary screen, RMG-I cells, single concentration. SteadyGlo, 24 h. 1.2% of 360,000 active. inhibition, % at 12.6 µM;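 active = mean replicate inhibition at least 60% with every replicate also reaching 60%; inconclusive = only one of the two criteria is met; inactive = mean below 60% and not all replicates reaching 60%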;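 note: luciferase light reporting Pax8 driven TPO promoter activity; plate controls were median of neutral control wells for no effect and mitoxantrone controls for full effect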
MITF TRPM1 inh: inhibitors of MITF-dependent TRPM1 promoter reporter, primary screen, cell-based, SK-MEL-5, single point, luciferase; SK-MEL-5 TRPM1 promoter luciferase, 24 h; inhibition, % at 12.5 µM; 0.83% of 330,000 active; AID 488899, 2010;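 active = mean inhibition across replicates of 60% or more, whatever share of single replicates reaches that level; inconclusive = some that reach 60%, reason not given; inactive = mean inhibition across replicates below 60%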
LGR2 antag: inhibitors of bursicon-induced LGR2 CRE-luciferase signal, primary screen, cell-based, HEK293, CRE-luciferase reporter, bursicon stimulation; Drosophila bursicon receptor LGR2 (rickets); bursicon-stimulated, 4 h; inhibition, % at 9.99 µM; 0.35% of 380,000 active; AID 720647, 2013;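 active = drop in luminescence signal, shown as inhibition above about 50% in the replicate tests, limit read from the data, passing the limit was not always enough; inconclusive = probably only some replicates passing the limit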;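 note: agonist challenge used bursicon conditioned medium at about half maximal strength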
Starred values were filed as active, the others as inactive.

Results for COC(=O)[C@H]1[C@@H](O)[C@@]2(O)c3c(OC)cc(OC)cc3O[C@@]2(c2ccc(OC)cc2)[C@@H]1c1ccc(F)cc1 ?
EWS-Fli block: 39; PAX8 reporter: 98*; LGR2 antag: 86*

What do the screens show for `COc1ccccc1-c1cnc2c(c1)C(=O)N([C@H](C)CO)C[C@@H](C)[C@@H](CN(C)CC1CCOCC1)O2`?
EWS-Fli block: -11; PGC1a acetyl inh: -5; PAX8 reporter: -15; LGR2 antag: 17

How did C[C@@H]1CN([C@H](C)CO)C(=O)c2cc(NS(=O)(=O)c3ccccc3)ccc2O[C@@H](C)CCCCO[C@@H]1CN(C)CC1CCCCC1 do in these assays?
EWS-Fli block: 10; PGC1a acetyl inh: -23; PAX8 reporter: 89*; LGR2 antag: -11

How did COc1ccccc1-c1cc(C(F)(F)F)nc(S(=O)(=O)CCCC(=O)Nc2cc(C)on2)n1 do in these assays?
LMP1 NFkB inh: -8; PGC1a acetyl inh: 16; MITF TRPM1 inh: 96*

What do the screens show for `Oc1c(N=Nc2ccc(F)cc2)ccc2ccccc12`?
EWS-Fli block: 4; LMP1 NFkB inh: -45; PAX8 reporter: -41; MITF TRPM1 inh: -11; LGR2 antag: 7

Results for C[C@@H]1CN([C@H](C)CO)C(=O)c2cccc(NS(=O)(=O)c3ccc(Cl)cc3)c2O[C@@H]1CN(C)Cc1ccncc1 ?
EWS-Fli block: 2; PGC1a acetyl inh: 3; PAX8 reporter: 9; LGR2 antag: -5

What do the screens show for `COc1cc(/C=C2/SC(=Nc3ccc(O)cc3)NC2=O)ccc1O`?
EWS-Fli block: 54*; LMP1 NFkB inh: 9; PGC1a acetyl inh: 27; PAX8 reporter: 56; MITF TRPM1 inh: 8; LGR2 antag: -20

How did CO[C@@H]1CN(C)C(=O)c2ccc(NC(=O)c3nc4ccccc4s3)cc2OC[C@H](C)N(Cc2ccncc2)C[C@@H]1C do in these assays?
EWS-Fli block: -11; PGC1a acetyl inh: 0; PAX8 reporter: -4; LGR2 antag: -12

Results for C[C@@H]1CN([C@@H](C)CO)C(=O)c2cc(NC(=O)Nc3ccc(F)cc3)ccc2O[C@@H]1CN(C)C(=O)Nc1cccc2ccccc12 ?
EWS-Fli block: 16; PGC1a acetyl inh: -2; PAX8 reporter: 75*; LGR2 antag: 2

What do the screens show for `COc1ccccc1-c1cnc2c(c1)C(=O)N([C@H](C)CO)C[C@H](C)[C@H](CN(C)C)O2`?
EWS-Fli block: -9; PGC1a acetyl inh: 12; LGR2 antag: -9

How did C[C@@H]1CN([C@H](C)CO)C(=O)c2cc(-c3ccccc3F)cnc2O[C@@H]1CN(C)C do in these assays?
EWS-Fli block: -2; PGC1a acetyl inh: -6; LGR2 antag: 0

What do the screens show for `C[C@@H]1CN([C@H](C)CO)C(=O)c2cc(NS(=O)(=O)c3ccccc3)ccc2O[C@@H](C)CCCCO[C@H]1CN(C)Cc1ccc(C(F)(F)F)cc1`?
EWS-Fli block: -7; PGC1a acetyl inh: 5; PAX8 reporter: 102*; LGR2 antag: 10

What do the screens show for `N#C/C(=C\c1ccc(F)c(F)c1)C(=O)NC1CCCCC1`?
EWS-Fli block: 3; LMP1 NFkB inh: 9; PGC1a acetyl inh: -4; PAX8 reporter: 1; MITF TRPM1 inh: 3; LGR2 antag: 23

What do the screens show for `COc1ccc2sc(N(CCCN(C)C)C(=O)c3ccc(S(=O)(=O)N4CCc5ccccc5C4)cc3)nc2c1`?
EWS-Fli block: 46; LMP1 NFkB inh: -54; PGC1a acetyl inh: 22; MITF TRPM1 inh: 85*; LGR2 antag: 5

Results for C[C@H](CO)N1C[C@H](C)[C@H](CN(C)C(=O)NC2CCCC2)Oc2cc(-c3cccnc3)ccc2S1(=O)=O ?
EWS-Fli block: 4; PGC1a acetyl inh: -30; PAX8 reporter: -26; LGR2 antag: 1

Results for OCCN1CCN(Cc2cc(Cl)c3cccnc3c2O)CC1 ?
LMP1 NFkB inh: 23; PGC1a acetyl inh: 16; MITF TRPM1 inh: 8; LGR2 antag: 20

What do the screens show for `O=C(Nc1ccc(NC(=O)c2ccco2)nc1)c1ccccn1`?
LMP1 NFkB inh: 16; PGC1a acetyl inh: 6; PAX8 reporter: -10; MITF TRPM1 inh: -12

Results for COc1cccc(S(=O)(=O)N[C@H]2CC[C@H](CC(=O)NCc3ccc(F)cc3)O[C@@H]2CO)c1 ?
EWS-Fli block: 8; PGC1a acetyl inh: 55*; PAX8 reporter: 14; LGR2 antag: 2

What do the screens show for `O=C1/C(=C/c2ccccc2)CN(C(=O)CCN2CCOCC2)C/C1=C\c1ccccc1`?
EWS-Fli block: 65*; LMP1 NFkB inh: -35; PGC1a acetyl inh: 30; PAX8 reporter: -19; MITF TRPM1 inh: 101*; LGR2 antag: 103*

Results for COc1ccc(S(=O)(=O)Nc2ccc3c(c2)C(=O)N([C@H](C)CO)C[C@@H](C)[C@@H](CN(C)Cc2ccc(C(F)(F)F)cc2)OCCCC[C@@H](C)O3)cc1 ?
EWS-Fli block: 18; PGC1a acetyl inh: -8; PAX8 reporter: 110*; LGR2 antag: 9

Results for Cc1nnc(NC(=O)c2cccc(F)c2)s1 ?
LMP1 NFkB inh: -7; MITF TRPM1 inh: -4

Results for C[C@@H]1CCCCO[C@H](CN(C)C(=O)Nc2ccc(C(F)(F)F)cc2)[C@H](C)CN([C@@H](C)CO)C(=O)c2cc(NC(=O)NC3CCCCC3)ccc2O1 ?
EWS-Fli block: 0; PGC1a acetyl inh: 24; PAX8 reporter: -17; LGR2 antag: 18

How did O=C(NCCc1ccccc1F)c1ccc2c(c1)OCCO2 do in these assays?
EWS-Fli block: 90*; LMP1 NFkB inh: 85*; PGC1a acetyl inh: -5; PAX8 reporter: 110*; MITF TRPM1 inh: 88*; LGR2 antag: 102*

How did COc1ccc(OC)c(C(=O)/C=C/c2ccccc2C(F)(F)F)c1 do in these assays?
LMP1 NFkB inh: 1; PGC1a acetyl inh: 46*; PAX8 reporter: 35; MITF TRPM1 inh: 15

How did CCOc1cc(Br)cc(/C=N/NC(=O)c2cccnc2)c1O do in these assays?
EWS-Fli block: 3; LMP1 NFkB inh: 68*; PAX8 reporter: 32; MITF TRPM1 inh: 49; LGR2 antag: 24

How did Cc1cc(O)c(C(C)C)cc1NC(=O)c1ccccc1Cl do in these assays?
EWS-Fli block: -12; LMP1 NFkB inh: -1; PGC1a acetyl inh: -15; PAX8 reporter: 70*; MITF TRPM1 inh: 4

How did CCN(C(=O)CSc1nnc(Nc2cccc(C)c2C)s1)C1CCS(=O)(=O)C1 (configuration not stated) do in these assays?
EWS-Fli block: -4; LMP1 NFkB inh: 47*; PAX8 reporter: 2; MITF TRPM1 inh: 2

What do the screens show for `COc1cccc(-c2sc3ccc(OC)cc3c2-c2ccc(OCCN(C)C)cc2)c1`?
EWS-Fli block: 26; LMP1 NFkB inh: -34; PAX8 reporter: 68*; MITF TRPM1 inh: 19; LGR2 antag: -5
